Source: PubChem BioAssay AID686979 (National Center for Advancing Translational Sciences (NCATS), 2013)
In all, about 420,000 compounds went through this assay and about 50,000 (12%) were called active. Not shown: some 26% with an inconclusive outcome. Calls come from the whole dose curve; as a rule, active = well fitted inhibition curve with a large enough effect; inconclusive = small, poorly fitted or top-dose-only effect; inactive = flat fitted curve, though single readings scatter. What follows is part of a selection rich in actives, with near analogues and random picks from the rest. A call without a number means that no potency is given here.
Potency is the fitted concentration of half-maximal effect.

Test: qHTS for Inhibitors of human tyrosyl-DNA phosphodiesterase 1 (TDP1): qHTS in cells in presence of CPT; note: nearly all actives have a fitted effect of over 55% in size
Details: chicken DT40 Tdp1-/-;hTDP1 cells + 20 nM CPT, ATP luminescence, 48 h; series mostly up to 46.2 µM
Method in brief: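 Cell growth measured by CellTiter-Glo luminescence after a minimum 48 h, 37 C compound exposure with 20 nM CPT in Tdp1-knockout DT40 cells stably expressing hTDP1, seeded 400/well; qHTS titration format.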
With Cc1cccc(C2c3c(n(C)c(=O)n(C)c3=O)N=C3c4ccccc4C(=O)C32)c1 (centres undefined) the Potency was 8.2 µM (active).
For COc1ccc(Cc2nc(-c3ccccn3)no2)cc1OC, the Potency was “inactive”.
In the case of COc1cc(C(=O)Nn2c(O)c(C3=c4ccccc4=NC3=O)sc2=S)ccc1O, the Potency is reported as “inactive”.
For O=C(Nc1ccc(NC(=O)c2ccc3c(c2)OCO3)cc1)c1cccc(Cl)c1, the Potency was “inactive”.
For COc1ccc(-n2c(=O)c3sc4ccccc4c3n(CC(=O)Nc3cccc(C)c3)c2=O)cc1, the Potency was “inactive”.
With CCOC(=O)CSc1nc2c(c(=O)n(Cc3ccccc3Cl)c(=O)n2C)n1C the Potency was “inactive”.
In the case of N#CC1=C(N)Oc2c(sc3ccccc23)C1c1ccco1 (centres undefined), the Potency is reported as 7.31 µM (active).
With Cc1ccc(-c2nc3c(cnn3-c3ccccc3)c(=O)o2)cc1 the Potency was “inactive”.
For CC1CCN(C(=O)Cn2nnnc2CN2CCOCC2)CC1, the Potency was “inactive”.
In the case of CCOc1ccc(/C=N/Nc2nncc(-c3ccccc3)n2)cc1OC, the Potency is reported as 16.4 µM (active).
For O=C1c2ccccc2S(=O)(=O)N1Cc1c(F)cccc1Cl, the Potency was “inactive”.
For NC(=O)C(=O)N/N=C/c1ccc([N+](=O)[O-])o1, the Potency was 10.6 µM (active).
In the case of CC(=O)N(OCc1ccc(OC(C)C)c(Cl)c1)C(C)=O, the Potency is reported as “inactive”.
For CC(C)CC(CO)N1CCN(C(=O)c2ccc(Cl)cc2Cl)CCC1=O (centres undefined), the Potency was “inactive”.
In the case of O=C(COc1ccccc1)Nc1ccc(F)cc1, the Potency is reported as “inactive”.
In the case of Cc1ccc(Cn2c(C)c(C(=O)NCc3ccccc3C(F)(F)F)sc2=O)cc1, the Potency is reported as “inactive”.
For C=O, the Potency was “inactive”.
For O=C(NNC(=S)NC1CCCCC1)c1ccccc1Cl, the Potency was “inactive”.
In the case of C[C@@H]1ON(C)[C@H]2C[C@H]3c4cc(N5CCN(C)CC5)ccc4CCN3C(=O)[C@@H]12, the Potency is reported as “inactive”.
In the case of Clc1ccc(-c2cccc3nccn23)cc1, the Potency is reported as “inactive”.
In the case of CO[C@H]1[C@@H](O)[C@H](N)[C@@H](O[C@H]2O[C@H]([C@H](C)N)CC[C@H]2N)[C@H](O)[C@@H]1N(C)C(=O)CN, the Potency is reported as “inactive”.
For COCCNC(=S)Nc1cc(S(=O)(=O)N2CCOCC2)ccc1N1CCCCC1, the Potency was 20.6 µM (active).
In the case of COc1ccc(NC(=O)C[C@H]2C(=O)N(CCc3ccccc3)C[C@@H]2C)cc1, the Potency is reported as “inactive”.
For CCCCCCN1C[C@@H](O)[C@H](n2cc(COC(=O)c3ccccc3)nn2)C[C@@H]1c1ccc(Cl)cc1, the Potency was “inactive”.
For O=C(CSc1nc2nccnc2c(=O)n1CCc1c[nH]c2ccccc12)Nc1ccccc1F, the Potency was 10.3 µM (active).
With CCCOc1ccc(Cc2c(O)nc(SC)[nH]c2=O)cc1C the Potency was “inactive”.
With COc1ccc(C)cc1Nc1nc2ccccc2c2nnc(C)n12 the Potency was “inactive”.
For CS(=O)(=O)Nc1cccc(C2=NN(C(=O)c3cccc(F)c3)C(c3cccs3)C2)c1 (centres undefined), the Potency was 23.1 µM (active).
In the case of CC1(C(=O)NS(=O)(=O)c2ccccc2)CCN1C(=O)C1CCCCC1 (centres undefined), the Potency is reported as “inactive”.
With C[C@@H]1CC[C@]2(O[C@@H](CCO)C[C@H](O)[C@H]2O)O1 the Potency was “inactive”.
With CC(=O)NC1=NN(C(C)=O)C(C)(c2ccc(Cl)s2)S1 (centres undefined) the Potency was 6.51 µM (active).
With Nc1nnc(SCC(=O)OCc2ccc(Cl)c(Cl)c2)s1 the Potency was “inactive”.
For Cc1ccc(-c2csc(-c3cc(C)on3)n2)cc1, the Potency was “inactive”.
For O=[N+]([O-])c1ccc(N2CCOCC2)cc1, the Potency was “inactive”.
In the case of O=C(O)CC(c1ccccc1F)N1Cc2ccccc2C1=O (centres undefined), the Potency is reported as “inactive”.
In the case of Cc1ccc(CCNC(=O)CN2C(=O)CSc3ccc(S(=O)(=O)N4CCOCC4)cc32)cc1, the Potency is reported as “inactive”.
In the case of COc1ccc(Nc2nc(Cl)nc(NCc3ccco3)n2)cc1, the Potency is reported as “inactive”.
With NC(=O)NC(=O)C(OC(=O)CCNS(=O)(=O)c1ccccc1)c1ccccc1 (centres undefined) the Potency was “inactive”.
In the case of N#CCCN(C(=O)COC(=O)c1ccc2c(c1)OCCO2)c1ccccc1, the Potency is reported as “inactive”.
For Oc1ccc(N=Cc2sc3ccccc3c2Cl)cc1, the Potency was 13 µM (active).
With Cc1nc(N2CCN(c3ccccn3)CC2)c2c(C)c(C(=O)Nc3ccc(F)c(Cl)c3)sc2n1 the Potency was 16.4 µM (active).
In the case of Cn1cnc([N+](=O)[O-])c1Sc1n[nH]c(N)n1, the Potency is reported as “inactive”.
In the case of O=C(NC1CCCCC1)C1CCCN(S(=O)(=O)c2ccc(Br)s2)C1 (centres undefined), the Potency is reported as “inactive”.
In the case of Cc1cc(/C=C2/NC(=O)NC2=O)c(C)n1-c1cccnc1, the Potency is reported as “inactive”.
With COC(=O)CSc1snnc1-c1ccc(Cl)c(Cl)c1 the Potency was “inactive”.
For C=CCn1c2ccccc2c2nnc(SC(CC)C(=O)Nc3nc(C)c(C(=O)OCC)s3)nc21 (centres undefined), the Potency was 11.6 µM (active).
With COc1cc(OC)cc(C(=O)Nc2ccc(-c3nc4ccccc4o3)c(O)c2)c1 the Potency was 18.4 µM (active).
With COC(=O)c1cc(NC(=O)c2sc3ccccc3c2Cl)cc(C(=O)OC)c1 the Potency was “inactive”.
In the case of CCOC(=O)CC1C(=O)NCCN1C(=O)COc1ccc(Br)cc1C (centres undefined), the Potency is reported as “inactive”.
For COC(=O)c1ccc(NCc2cc(O)ccc2O)cc1, the Potency was 4.61 µM (active).
For COc1ccc(C(=S)Nc2ccccc2)cc1, the Potency was “inactive”.
In the case of CCOc1ccccc1NC(=O)CSc1ncc(S(=O)(=O)c2ccc(C(C)(C)C)cc2)c(=O)[nH]1, the Potency is reported as “inactive”.
For CN1CCN(S(=O)(=O)c2ccc(N3CCN(c4ccccc4O)CC3)c([N+](=O)[O-])c2)CC1, the Potency was 23.1 µM (active).
In the case of COc1c(Br)cc2c(C)c(C(=O)N3CCOCC3)oc2c1Br, the Potency is reported as 20.6 µM (active).
In the case of Cc1ccc2nsnc2c1S(=O)(=O)N1CCCC1C(=O)O (centres undefined), the Potency is reported as “inactive”.
For CCOCCc1nn2c(=O)cc(COC(=O)CNC(=O)c3ccc(C(C)(C)C)cc3)nc2s1, the Potency was 16.4 µM (active).
With CC1CN(Cc2nc3c(c(=O)n(C)c(=O)n3C)n2Cc2cccc(Cl)c2)CC(C)O1 (centres undefined) the Potency was “inactive”.
For Cc1cccc(N2O[C@H]3C=CC2CCCC3)n1, the Potency was “inactive”.
In the case of O=C1CN(C(=O)COc2c(Cl)cccc2Cl)c2ccccc2N1, the Potency is reported as “inactive”.
With COc1cc(C(=O)Nc2ccc(-n3c(C)nc4ccccc4c3=O)cc2)cc(OC)c1OC the Potency was 16.4 µM (active).
For CCOC(=O)c1sc(=S)n2c1[nH]c(=O)c1ccc(C(=O)OC)cc12, the Potency was 10.3 µM (active).
For Cc1ccc(S(=O)(=O)CCC(=O)OCC(=O)NCCc2ccc(S(N)(=O)=O)cc2)cc1, the Potency was “inactive”.
In the case of CCOc1ccccc1CNS(=O)(=O)c1cc(-c2cc(C)no2)ccc1C, the Potency is reported as “inactive”.
For O=C(O)c1ccc(CSc2nc3cccnc3n2Cc2cccc(F)c2)cc1, the Potency was “inactive”.
For COC(=O)C1=C(C)NC(=O)CC1c1ccccc1OC (centres undefined), the Potency was “inactive”.
For Cc1noc(C)c1C(=O)NCCc1ccc(S(N)(=O)=O)cc1, the Potency was “inactive”.
With CN(C)c1ccc(NC(=O)CN2C3CCCC2CC(NC(=O)c2ccccc2)C3)cc1 (centres undefined) the Potency was “inactive”.
In the case of O=C(Nn1c(-c2ccccc2)nc2ccccc2c1=O)c1ccc([N+](=O)[O-])cc1, the Potency is reported as “inactive”.
With O=C1c2ccccc2C(c2nc3ccccc3[nH]2)N1c1ccccc1 (centres undefined) the Potency was “inactive”.
In the case of CCCCN(CC)CCCNC(=O)CS(=O)(=O)Cc1nc(-c2cccc(OC)c2)oc1C, the Potency is reported as “inactive”.
In the case of CC(=O)Nc1cccc(-c2ccnc3c2CC(C)(C(=O)NCc2ccco2)O3)c1 (centres undefined), the Potency is reported as 1.03 µM (active).
With CCOC(=O)C1CCN(Cc2c(C(=O)N3CCOCC3)nc3c(C)cccn23)CC1 the Potency was “inactive”.
For CCCCNC(=O)c1ccc2c(c1)NC(=O)C(C(C)C)N2 (centres undefined), the Potency was “inactive”.
With N#Cc1nc(COc2ccc(-c3ccccc3)cc2)oc1NCc1cccnc1 the Potency was 6.51 µM (active).
With O=C(Cn1c(-c2cncs2)nc2ccccc21)NC1CCCC1 the Potency was “inactive”.
For C#CCOc1ccc(/C=C2/C(=O)NN(c3ccccc3)C2=O)cc1OC, the Potency was “inactive”.
With O=C(C[C@H]1CC[C@@H](NC(=O)c2ccncc2)[C@@H](CO)O1)NCC1CC1 the Potency was “inactive”.
For COc1ccc(C(=O)O)cc1S(=O)(=O)NC1CCN(Cc2ccccc2)CC1, the Potency was “inactive”.
With Cc1cc(NC(=O)CCC(=O)N(CC(=O)NCC2CCCO2)c2ccccc2)no1 (centres undefined) the Potency was “inactive”.
For COC(=O)c1c(NC(=O)C(=O)N2CCCCC2)sc2c1CC(C)(C)OC2, the Potency was “inactive”.
With O=C(CCn1nnc2ccccc21)OCC(=O)c1ccc([N+](=O)[O-])cc1 the Potency was “inactive”.
For O=C(CN1CCCCCC1)Nc1ccc(Cl)cc1F, the Potency was “inactive”.
With Cc1nn2c(=O)cc(COC(=O)CNC(=O)c3ccc(F)cc3)nc2s1 the Potency was “inactive”.
For CCOC(=O)c1c(NC(=O)CSc2nccc(=O)[nH]2)sc(C)c1C, the Potency was “inactive”.
With Cc1cccc(C)c1NC(=O)CN1C(=O)C(C)Oc2ccccc21 (centres undefined) the Potency was “inactive”.
For CC1Cc2ccccc2N1CC(=O)Nc1ccc(S(N)(=O)=O)cc1 (centres undefined), the Potency was “inactive”.
For COc1cc(-n2c(C)nc3cc(C(=O)NCc4ccco4)ccc32)cc(OC)c1OC, the Potency was “inactive”.
In the case of O=C(NNC(=S)NCCCN1CCOCC1)c1ccncc1, the Potency is reported as “inactive”.
With CCOc1cc(/C=N/NC(=O)c2ccc(CSc3nncn3C)cc2)ccc1OCC(=O)N1CCOCC1 the Potency was “inactive”.
With O=C(CN1C(=O)c2ccccc2C1=O)NCc1ccc(C(=O)O)cc1 the Potency was “inactive”.
With CCOc1ccc2nc(NCCNC(=O)C(C)(C)C)c(C)cc2c1 the Potency was “inactive”.
For Cc1ccc(-c2cc(N)n(Cc3cccc(Cl)c3)n2)cc1, the Potency was “inactive”.
For Cc1cccc(-c2nnc(SCC(=O)O)n2Cc2ccccc2)c1, the Potency was “inactive”.
For c1ccc(CNc2ncnc3[nH]ncc23)cc1, the Potency was 20.6 µM (active).
In the case of O=S(=O)(NCc1ccccc1)c1ccc(S(=O)(=O)N2CCCC2)cc1, the Potency is reported as “inactive”.
For CN(Cc1cccs1)C(=O)Cc1c[nH]c2ccccc12, the Potency was “inactive”.
With COc1ccccc1-c1cc2nc(C)c(CCC(=O)NC3CCCCC3)c(C)n2n1 the Potency was “inactive”.
For O=C(c1ccc(F)cc1)N1CCCC(C(=O)N2CCCCC2)C1 (centres undefined), the Potency was “inactive”.
In the case of Cc1ccc(C(=O)Nc2ccn(C)n2)cc1, the Potency is reported as “inactive”.
